Sfp PPTase inh = Sfp phosphopantetheinyl transferase inhibition. Biochemical Sfp PPTase activity, qHTS. Potency, µM, inactives show largest response in the series, negative = inhibition, hits mostly inhibitors. 310,000 tested, 3.5% active. AID 1490;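 further: the enzyme is Sfp with the accession as filed and its product quenches rhodamine fluorescence; 0% = enzyme reaction without inhibitor and -100% = no enzyme wells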
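With Hepes-Na pH 7.6 buffer containing 10 mM MgCl2, Sfp (15 nM) modified BHQ-2-YbbR (12.5 uM) using rhodamine-CoA (5 uM). Two reads 30 minutes apart at 525/598 nm yielded each well's rate.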
GRP78 ERSR act = inducers of ER stress response in human glioma cells. U87-MG GRP78 promoter luciferase reporter, 16 h. Potency, µM, for the others: at the highest dose activation, actives largely listed as activators. 420,000 tested, 0.02% active; further: series mostly up to about 76 µM; % of control where 0% means no effect; nearly all actives have a fitted effect of over 35% in size
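ERSR induction read as luciferase luminescence (Bright-Glo, 10 min at room temperature) in stably transfected human U87-MG glioma cells exposed to compounds for 16 h, using GRP78 as sensor.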
VDR inhibitor = blocks the human vitamin D receptor; 400,000 tested, 0.93% active; VDR-SRC2-3 peptide fluorescence polarization, 2 h; P11473; Potency, µM, without a hit: max response, negative = inhibition, actives largely listed as inhibitors; further: on the % scale 0 is the no-effect control and ±100 the full control effect
Target sequence (P11473 whole entry, looked up): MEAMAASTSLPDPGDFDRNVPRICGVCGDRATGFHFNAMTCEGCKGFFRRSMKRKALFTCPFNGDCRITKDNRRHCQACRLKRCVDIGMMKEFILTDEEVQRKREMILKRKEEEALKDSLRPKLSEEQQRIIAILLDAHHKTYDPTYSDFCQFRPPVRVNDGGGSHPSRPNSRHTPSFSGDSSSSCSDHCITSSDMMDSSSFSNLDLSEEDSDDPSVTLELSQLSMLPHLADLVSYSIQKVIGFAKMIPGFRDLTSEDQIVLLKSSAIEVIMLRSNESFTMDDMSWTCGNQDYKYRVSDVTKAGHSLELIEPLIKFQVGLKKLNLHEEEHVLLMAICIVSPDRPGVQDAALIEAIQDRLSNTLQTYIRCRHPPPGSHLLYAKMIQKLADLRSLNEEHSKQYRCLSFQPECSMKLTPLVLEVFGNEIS
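Signal is fluorescence polarization, reporting how far test compounds block the interaction of VDR with the SRC2-3 coregulator peptide after a 2 h room-temperature incubation.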
12-LOX inh = ALOX12 (human) lipoxygenase inhibition | P18054 | purified 12hLO, xylenol orange hydroperoxide absorbance | Potency, µM (series often up to 108 µM), without a hit: at the top dose activity change, negative = inhibition, most hits filed as inhibitors | 580,000 tested, 1.1% active | AID 1671190; further: on the % scale 0 is the no-effect control and ±100 the full control effect
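Hydroperoxide product was detected by ferrous iron/xylenol orange as the 573 to 405 nm absorbance ratio. Arachidonic acid at 40 uM (final) was turned over for 30 min at room temperature by 150 nM human 12hLO, pH 7.0 Hepes buffer, after 15 min compound preincubation.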
G9a block = blocks human histone lysine methyltransferase G9a | Potency, µM (series often up to 102 µM), without a hit: at the highest dose activity, negative = inhibition, most hits filed as inhibitors | G9a H3K9 monomethylation, AlphaScreen, 2 h | 350,000 tested, 8.8% active | Q96KQ7; further: on the % scale 0 is the no-effect control and ±100 the full control effect; nearly all actives have a fitted effect of over 75% in size
Target sequence (Q96KQ7 913-1193 limits assumed): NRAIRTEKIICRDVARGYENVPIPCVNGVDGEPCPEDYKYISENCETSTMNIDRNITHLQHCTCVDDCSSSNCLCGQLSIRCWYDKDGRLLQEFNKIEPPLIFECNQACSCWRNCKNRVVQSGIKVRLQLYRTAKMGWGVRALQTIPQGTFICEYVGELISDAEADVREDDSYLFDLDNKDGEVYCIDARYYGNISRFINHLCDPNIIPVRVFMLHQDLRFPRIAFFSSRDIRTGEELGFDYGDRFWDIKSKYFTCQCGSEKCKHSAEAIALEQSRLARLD
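Quantitative HTS format: methyltransferase activity on a biotin-tagged H3K9 peptide is measured by AlphaScreen, using a rabbit anti-monomethyl-H3K9 antibody with streptavidin donor and anti-IgG acceptor beads. Final levels are 20 nM enzyme, 500 nM peptide, 20 uM SAM; 2 h RT.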
* hit, by the source's call; u = inconclusive; x = no result given; ! = not active in a repeat; [ ] = dose if it differs, or a comment. This is one part of a sample in which hits are shown more often than they occur. The call rests on the fitted dose curve; in most records, active means well fitted curve in the direction sought with a large enough effect; inconclusive means small, poorly fitted or top-dose-only effect, or another doubt; inactive means no such curve, though single readings can be large; an effect the other way counts as inactive or inconclusive. Potency means the concentration at half of the fitted maximal effect.

SMILES	Sfp PPTase inh	GRP78 ERSR act	VDR inhibitor	12-LOX inh	G9a block
COc1cc(-c2cc(C)c3c(OC)ccc(OC)c3n2)cc2c1OCCNC2	x	x	x	76%	x
O=S(=O)(c1ccccc1)c1nc(-c2cccc(Cl)c2)oc1N1CCOCC1	1%	-1%	0%	-27%	40µM*
Cc1ccc(CN(C(=O)c2ccco2)C(C(=O)NC2CCCC2)c2ccc(N3CCOCC3)cc2)cc1 (configuration not stated)	5%	-3%	4%	9%	28µM*
O=C(/C=C/c1ccco1)N(c1ccccn1)c1ccccn1	40µM*	-4%	-5%	34%	13µM*
CCc1cccc(OCC(=O)Nc2ccc(S(=O)(=O)N3CCCC3)cc2)c1	12%	-5%	3%	-10%	40%
Cc1ccccc1NC(=O)CCC(=O)N/N=C/c1cc([N+](=O)[O-])ccc1O	0%	-7%	-17%	u	-13%
CCOc1ccccc1NC1=C(Cl)C(=O)N(c2ccc(OC)cc2)C1=O	-22%	2%	u	-1%	u
COc1cccc(CNC(=O)[C@@H]2C[C@@H](O)CN2C2CCN(C(=O)c3ccc(C)s3)CC2)c1	x	x	x	58%	x
Cc1ccc2nc(-c3cccnc3)cc(C(=O)Nc3cccc(C)n3)c2c1	x	x	x	18%	x
COc1ccc(S(=O)(=O)Nc2c(C(=O)O)[nH]c3ccccc23)cc1OC	u	5%	-10%	u	13µM*
CCCOc1ccc(N2C(=O)CC(N3CCN(c4ccccc4OC)CC3)C2=O)cc1 (configuration not stated)	13%	-1%	2%	312%	45µM*
O=C(CSc1nnc(-c2ccccc2O)n1-c1ccccc1)Nc1cccc(C(=O)O)c1	-3%	0%	0%	-20%	50µM*
COc1ccc(CNC(=S)Nc2ccc(-c3ccccc3)cc2)cc1	3%	0%	-25%	-15%	43%
c1ccc(C2Nc3cccc4cccc(c34)N2)cc1	28µM*	-4%	-15%	u	13µM*
CCOC(=O)c1c(C)[n+]([O-])c2ccc3c(non3O)c12	17%	0%	1%	-12%	u
Cc1cc(C(=O)N/N=C2\CC(=O)c3ccccc32)c(C)n1-c1ccc(F)cc1	1%	5%	10%	7%	50µM*
COc1ccc(C2CCCN2C(=O)Cn2cccnc2=O)cc1 (configuration not stated)	x	x	x	-28%	x
CNC(=O)[C@@]1(C)C=C[C@@H](Cc2ccccc2)N1C(=O)OC	2%	1%	-22%	0%	79µM*
CCOc1ccc(N=Nc2c(=O)[nH]n3c(=O)cc(C)[nH]c23)cc1	2%	-7%	-4%	223%	u
O=C(c1ccccc1Cl)N1CCC(c2nn(-c3ccc(Cl)cc3)c(=O)[nH]2)CC1	x	x	x	35µM*	x
S=c1[nH]cc2cnccn12	x	-4%	x	8.9µM*	x
Cn1cccc1CN1CCC2(CC1)C(=NC1CCCC1)NC(=O)N2c1cc(F)cc(F)c1	x	x	x	14%[6.33 µM]	x
O=C(NCc1ccco1)c1cnn2c(C(F)(F)F)cc(-c3ccccc3)nc12	25µM*	-2%	-3%	3%	-50%[12.7 µM]
CCOCCOC(=O)c1nc2ccccc2nc1Nc1cc(C)cc(C)c1	x	x	x	7.1µM*	x
O=C(Nc1ccc(N2CCCC2)c(Cl)c1)c1cccnc1	0%	11%	4%	18%	8.9µM*
SMILES	Sfp PPTase inh	GRP78 ERSR act	VDR inhibitor	12-LOX inh	G9a block
CCOC(=O)c1c(C)n(-c2ccc(C)cc2)c2ccc(OCC(O)CNCC3CCCO3)cc12 (configuration not stated)	45µM*	-11%	-15%	x	16µM*
CC[C@H](C)[C@@H]1NC(=O)[C@H](Cc2ccc(O)cc2)NC(=O)[C@@H](N)CSSC[C@@H](C(=O)N2CCC[C@H]2C(=O)N[C@@H](CC(C)C)C(=O)NCC(N)=O)NC(=O)[C@H](CC(N)=O)NC(=O)[C@H](CCC(N)=O)NC1=O	7%	-3%	-1%	x	x
Cc1nc2ccccn2c1C(=O)N/N=C/c1ccc([N+](=O)[O-])o1	-16%	3%	-26%	-26%	50µM*
CSCC[C@H](NC(=O)C1CCN(C(=O)[C@@H](N)Cc2ccccc2)CC1)C(=O)O	22%	-4%	5%	0%	u
Cc1cc(=O)[nH]c(SCC(=O)Nc2nc(-c3ccccc3)cs2)n1	-6%	1%	0%	u	50µM*
O=C(NC(=S)NNC(=O)c1cccs1)c1ccccc1	-21%	0%	-11%	u	8.9µM*
S=c1[nH]nc(-c2ccc(Cl)cc2Cl)n1-c1ccccc1	19%	1%	-19%	u	6.3µM*
CC1CCCC(NC(=S)NC(=O)c2ccccc2Br)C1C (configuration not stated)	6%	-1%	-11%	22µM*	30%[59 µM]
CN(C)CCCOc1cccc(Oc2ccccc2)c1	-47%	0%	-15%	u	14µM*
Cc1[nH]n(-c2ccccc2)c(=O)c1C=Nc1ccc2[nH]c(=O)[nH]c2c1	10%	-6%	11%	-10%	u
CCSc1oc(-c2ccc(F)cc2)nc1S(=O)(=O)c1ccc(C)cc1	x	-1%	-6%	40µM*!	18µM*
Cc1ccc2nc(C)cc(C(=O)O)c2c1	x	x	x	45%	x
C/C(CC(=O)Nc1ccc2ccccc2c1)=N\NC(=O)c1cnccn1	-19%	-5%	-8%	-15%	u
Cc1cccc(NC(=S)NCC2(C)CCCC3(C)c4ccc(C(C)C)cc4CCC23)c1 (configuration not stated)	x	x	x	16µM*	x
Cc1ccc([N+](=O)[O-])c(NC(=O)COc2ncnc3ccccc23)c1C	x	x	x	-11%	x
c1ccc(CN2CCC(=NNc3nc4ccccc4[nH]3)CC2)cc1	-6%	-1%	-6%	u	-34%
COc1ccc(-n2c(C)c([N+](=O)[O-])c3ccc(O)c(CN4CCCCC4)c32)cc1	-19%	-7%	-12%	-21%	25µM*
O=C(CSC1=Nc2ccccc2CS1)NC1CCCC1	x	x	x	-20%	x
COc1ccc2cc(CN(Cc3cccnc3)S(=O)(=O)c3ccccc3)c(=O)[nH]c2c1	-1%	-1%	-8%	45µM*	u
Cc1ccc(C(=O)CSc2nnc(-c3ccccc3N)n2C)cc1C	7%	0%	-3%	0%	-7%[59 µM]
O=C(c1ccc(NS(=O)(=O)c2ccccc2)cc1)N1CCN(Cc2ccc3c(c2)OCO3)CC1	-4%	-6%	-6%	-9%	50µM*
O=C(CCC(=O)c1cccs1)Nc1ccccc1N1CCCCC1	x	x	x	-11%	x
CCOC(=O)c1ccc(NC2=CC(=O)C(=O)c3ccccc32)cc1	50µM*	u	-30%	u	u
Nc1c(C(=O)c2ccccc2)sc2snc(SCC(=O)c3ccccc3)c12	40µM*	u	-9%	u	6%[12.7 µM]
Cc1ccc(C)c(C(=O)OCC(=O)c2c[nH]c3ccccc23)c1	x	x	x	60%	x
COCc1ccccc1C(=O)NCCC(C)C	x	x	x	52%	x

Source: PubChem
